Data published in PubChem BioAssay (NCATS).
Activity calls are given as the source filed them. Calls come from the whole dose curve.

Assay: qHTS drug screen for cell cycle checkpoint inhibitors in PARPi-resistant BRCA-mutant ovarian cancer cell lines. (AID 1963452)
Settings: PEO1/OlaR viability, CellTiter-Glo luminescence, 96 h; for Z-AUC: stronger effect = lower value
Description: Women's Malignancies Branch, Center for Cancer Research (CCR),
National Cancer Institute (NCI), National Institutes of Health (NIH), Bethesda, MD
Poly (ADP-ribose) polymerase inhibitors (PARPis) have changed the treatment paradigm in breast cancer gene (BRCA) - mutant high-grade serous ovarian carcinoma (HGSC). However, most patients eventually develop resistance to PARPis, highlighting an unmet need for improved therapeutic strategies. Using high-throughput drug screens, we identified ataxia telangiectasia and rad3-related protein/checkpoint kinase 1 (CHK1) pathway inhibitors as cytotoxic and further validated the activity of the CHK1 inhibitor (CHK1i) prexasertib in PARPi-sensitive and -resistant BRCA-mutant HGSC cells and xenograft mouse models. CHK1i monotherapy induced DNA damage, apoptosis, and tumor size reduction. We then conducted a phase 2 study (NCT02203513) of prexasertib in patients with BRCA-mutant HGSC. The treatment was well tolerated but yielded an objective response rate of 6% (1 of 17; one partial response) in patients with previous PARPi treatment. […] BRCA reversion mutation in previously PARPi-treated BRCA-mutant patients was not associated with resistance to CHK1i.
Among others, 1082 oncology drugs, both approved and investigational, were prioritized based on their status in clinical trial development. […] Drugs with average Z-AUC values less than -1.0 in all three cell lines were classified as "hits" resulting in 151 oncology drug hits. The screen also confirmed cross-resistance between olaparib and other PARPis (rucaparib, niraparib, and talazoparib) in PARPi-resistant PEO1/OlaR and PEO4.
[1] G. L. Lin, K. M. Wilson, M. Ceribelli, B. Z. Stanton, P. J. Woo, S. Kreimer, E. Y. Qin, X. Zhang, J. Lennon, S. Nagaraja, P. J. Morris, M. Quezada, S. M. Gillespie, D. Y. Duveau, A. M. Michalowski, P. Shinn, R. Guha, M. Ferrer, C. Klumpp-Thomas, S. Michael, C. McKnight, P. Minhas, Z. Itkin, E. H. Raabe, L. Chen, R. Ghanem, A. C. Geraghty, L. Ni, K. I. Andreasson, N. A. Vitanza, K. E.Warren, C. J. Thomas, M. Monje, Therapeutic strategies for diffuse midline glioma from high-throughput combination drug screening. Sci. Transl. Med. 11, (2019).
[2] T. M. Yamamoto, A. McMellen, Z. L. Watson, J. Aguilera, R. Ferguson, E. Nurmemmedov, T. Thakar, G. L. Moldovan, H. Kim, D. M. Cittelly, A. M. Joglar, E. P. Brennecke, H. Wilson, K. Behbakht, M. J. Sikora, B. G. Bitler, Activation of Wnt signaling promotes olaparib resistant ovarian cancer. Mol. Carcinog. 58, 1770 - 1782 (2019).
PROTOCOL TABLE (as described by Inglese J, Shamu CE and Guy RK. 2007)
SEQUENCE No. (e.g., 1, 2, 3, etc.); […] (e.g., Cells, Incubation, Reagent, etc.); VALUE; DESCRIPTION.
1; Compounds; 20nL; 1536-well white tissue culture-treated plates.
2; Cells; 5 uL; PEO1, PEO4, and PEO1/OlaR cells at 600 cells per well.
3; Incubation; 96 hr; 37C, 95% humidity, 5% CO2.
4; Reagent; 3 uL; CellTiter-Glo (Promega).
5; Incubation; 15 min; room temperature.
6; Detection; Luminescence, PHERAstar (BMG Labtech) plate reader.
NOTES (numbers refer to Sequence numbers above)
1. MIPE 5.0 compounds were acoustically dispensed by Echo Acoustic Liquid Handler (Beckman Coulter Life Sciences). Each compound was plated at an 11-point concentration range with 1:3 dilution. Bortezomib, a proteasome inhibitor (final concentration, 20 uM), was used as a positive.
2. PEO1, PEO4, and PEO1/OlaR were trypsinized and dispensed in 5 uLof growth medium using a Multidrop Combi dispenser at a density of 600 cells per well to allow compounds to be present during the exponential growth phase.
3. Plates were incubated for 96 hours at standard incubator conditions and covered by a stainless steel gasketed lid to prevent evaporation.
4. Three microliters of CellTiter-Glo (Promega) were added to each well.
5. Plates were incubated at room temperature for 15 min with a stainless-steel lid in place.
6. Luminescence readings were taken using PHERAstar (BMG Labtech). […]

[1] = measured here: PEO1 parental Z-AUC
Potency is the fitted concentration of half-maximal effect.

Structure (SMILES) | Potency | Z-AUC [1] | Z-AUC (measured here: PEO4 Z-AUC) | Z-AUC
C/C=C(/C)C(=O)O[C@H]1C(C)=C2[C@H]([C@@H]1OC(=O)CCCCCCC)[C@@](C)(OC(C)=O)C[C@H](OC(=O)CCC)[C@@]1(O)[C@H]2OC(=O)[C@@]1(C)O | 9.8 nM (active) | -2.42 | -2.66 | 
O=C(N[C@H]1CN2CCC1CC2)c1ccc(Cl)cc1 |  | 0.355 | -0.659 | -0.714 (inactive)
CCCC[N+]1(C)[C@H]2CC(OC(=O)[C@H](CO)c3ccccc3)C[C@H]1[C@H]1O[C@H]12 (some centres not stated) |  | 1.34 | 1.36 | 1.48 (inactive)
Cc1c(C(=O)Nc2cccc(C(F)(F)F)c2)cc(-c2ccccc2)n1CCCN1CCOCC1 |  | -0.727 | -1.05 | -1.03 (inactive)
CCOP(=O)(OCC)C(C)NC(=O)N(CCCl)N=O (configuration not stated) |  | 0.417 | 0.472 | 1.21 (inactive)
CN(C)NC(=O)CCC(=O)O |  | 0.492 | 0.93 | 1.04 (inactive)
CC(C)(C)c1cc(C=C(C#N)C#N)cc(Br)c1O |  | 1.11 | 0.988 | 1.28 (inactive)
COC(=O)[C@@H](N)CCCN=C(N)N[N+](=O)[O-] |  | -0.429 | -0.589 | -0.673 (inactive)
COc1cc([C@@H]2c3cc4c(cc3[C@@H](O)C3COC(=O)C32)OCO4)cc(OC)c1O (some centres not stated) |  | -0.507 | -1.03 | -0.729 (inactive)
NC1=NC(=O)N2CC12 (configuration not stated) |  | -0.747 | -0.506 | -1.19 (inactive)
N=c1c2c(-c3ccccc3)c(-c3ccccc3)n(Cc3ccccc3)c2ncn1C1CCC(O)CC1 (configuration not stated) |  | -0.41 | -0.216 | 0.292 (inactive)
CCN1CCN(C(=O)Cc2ccc(Nc3ncc(F)c(Nc4ccc(C(=O)Nc5ccccc5Cl)cc4)n3)cc2)CC1 |  | -0.415 | -1.09 | 0.278 (inactive)
CCOC(=O)Nc1ccc(NCc2ccc(F)cc2)cc1N |  | 0.0556 | 0.397 | -0.328 (inactive)
C#CC1(O)CCC2C3CCC4=CC(=O)CCC4(C)C3CCC21C (configuration not stated) |  | 0.372 | 0.608 | 0.597 (inactive)
